Data published in PubChem BioAssay (EPA / NIEHS).
Inconclusive results are not listed. The source made the active and inactive calls. The calls were made as follows, unless noted: active = hit-call score of the fitted dose curve at least 0.9, where 1 is the maximum; inactive = score below 0.9.

Assays:
[1] = target: Myc proto-oncogene protein (Homo sapiens) (UniProt P01106); assay: ATG_Myc_CIS: Attagene CIS-FACTORIAL HepG2 Assay for human Myelocytomatosis (Myc) Proto-Oncogene Transcription Factor (AID 2282990); conditions: HepG2, Attagene cis-reporter transcription factor activity; actives raise or lower the signal
In short: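 Transiently transfected HepG2 cells bearing cis-promoter reporter units for endogenous transcription factors; 24 h exposure. Reporter mRNA measured by RT-PCR, 6-FAM primer extension, HpaI cut and capillary electrophoresis; bidirectional fit relative to DMSO.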

[2] = ATG_NF_kB_CIS: Attagene CIS-FACTORIAL HepG2 Assay for human Nuclear Factor Kappa B (NF-kB) (AID 2282991); conditions: HepG2 Attagene cis-factorial NF-kB reporter mRNA; actives raise or lower the signal
In short: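 HepG2, transient multi-reporter transfection, cis promoter elements (endogenous TFs). 24 h exposure. Total RNA → RT → PCR → 6-FAM label → HpaI → CE. Gain/loss vs DMSO.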

[3] = ATG_NRF2_ARE_CIS: Attagene CIS-FACTORIAL HepG2 Assay for human Nuclear Factor Erythroid 2 Related Factor 2 (NFR2) response to Antioxidant Response Elements (ARE) (AID 2282992); conditions: HepG2 Attagene ARE/NRF2 reporter, transcription factor activity; actives raise or lower the signal;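 as to AC50: reporter mRNA level measured by RT-PCR and capillary electrophoresis fluorescence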
In short: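 Readout: reporter mRNA quantified by RT-PCR plus FAM-labelled primer extension, HpaI digestion and capillary electrophoresis, 24 h after dosing transfected HepG2 cells. Gain or loss of signal is fitted bidirectionally against DMSO baseline.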

[4] = ATG_Oct_MLP_CIS: Attagene CIS-FACTORIAL HepG2 Assay for human Octamer-Binding Transcription Factor (Oct) (AID 2282993); conditions: HepG2 Attagene cis-factorial Oct reporter, mRNA; actives raise or lower the signal
In short: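 Using HepG2 cells bearing transfected cis-reporter constructs, mRNA induction was read after 24 h by fluorescent RT-PCR and capillary electrophoresis, with DMSO defining baseline for gain- or loss-of-signal fits.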

[5] = target: Cellular tumor antigen p53 (Homo sapiens) (UniProt P04637); assay: ATG_p53_CIS: Attagene CIS-FACTORIAL HepG2 Assay for human p53 Transcription Factor (AID 2282994); conditions: HepG2 p53 cis-element reporter, Attagene mRNA; actives raise or lower the signal
In short: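 Read-out: reporter mRNA by RT-PCR plus capillary electrophoresis with fluorescence detection. Human HepG2 liver cells carried transfected multi-reporter cis-element constructs, dosed 24 h. Gain or loss of signal fitted bidirectionally against DMSO control.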

[6] = BSK_3C_TissueFactor: BioMAP Diversity Plus: 3C Assay for Tissue Factor Biomarker Activity (AID 2282997); conditions: BioMAP 3C HUVEC, tissue factor biomarker readout; actives raise or lower the signal
In short: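 After a 24 h chemical exposure of primary human umbilical vein endothelial cells, Tissue Factor levels were quantified by ELISA.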

[7] = BSK_3C_uPAR: BioMAP Diversity Plus: 3C Assay for Urokinase-type plasminogen activator receptor (uPAR) Biomarker Activity (AID 2282998); conditions: BioMAP 3C HUVEC, uPAR biomarker ELISA; actives raise or lower the signal
In short: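 In this endothelial cell-based assay, human umbilical vein primary cells were treated with chemicals and harvested at 24 h. uPAR was quantified using ELISA, with gains or losses fitted relative to DMSO controls.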

[8] = BSK_3C_VCAM1: BioMAP Diversity Plus: 3C Assay for Vascular cell adhesion molecule 1 (VCAM1) Biomarker Activity (AID 2282999); conditions: BioMAP 3C HUVEC, VCAM1 ELISA, cytokine-stimulated; actives raise or lower the signal
In short: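 HUVEC primary cells, 24 h compound exposure; VCAM-1 by ELISA; gain/loss of signal fitted bidirectionally vs DMSO baseline.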

[9] = BSK_4H_Eotaxin3: BioMAP Diversity Plus: 4H Assay for Eotaxin 3 Biomarker Activity (AID 2283000); conditions: primary human endothelial cells (HUVEC); actives raise or lower the signal
In short: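 Chemicals were added to human umbilical vein endothelium cultures, and Eotaxin-3 was quantified by ELISA at 24 h. Values were derived by bidirectional fitting with DMSO serving as negative control and activity baseline.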

[10] = target: human Peroxisome Proliferator-activated Receptor alpha (PPARa), PPARA (gene 5465) (UniProt Q07869); assay: ATG_PPARa_TRANS: Attagene TRANS-FACTORIAL HepG2 Assay for human Peroxisome Proliferator-activated Receptor alpha (PPARa) (AID 2283001; active = hit-call score of the fitted dose curve at least 0.9, where 1 is the maximum)
In short: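 Transient HepG2 transfection, GAL4-UAS reporters, NR-Gal4 chimeras; 24 h compound exposure. Readout: reporter transcripts by RT-PCR, 6-FAM primer extension, HpaI digest, capillary electrophoresis. Positive direction vs DMSO baseline.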

[11] = target: human Peroxisome Proliferator-activated Receptor delta (PPARd), PPARD (gene 5467) (UniProt Q03181); assay: ATG_PPARd_TRANS: Attagene TRANS-FACTORIAL HepG2 Assay for human Peroxisome Proliferator-activated Receptor delta (PPARd) (AID 2283002; active = hit-call score of the fitted dose curve at least 0.9, where 1 is the maximum)
In short: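 HepG2 cells transiently transfected with GAL4-UAS multiplexed reporter units driven by exogenous chimeric NR-GAL4 proteins; 24 h compound exposure. Reporter mRNA measured by RT-PCR, 6-FAM primer extension, HpaI digestion and capillary electrophoresis; gain of signal fitted relative to DMSO.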

[12] = read-out: Intercellular Adhesion Molecule 1 (ICAM1), ICAM1 (gene 3383); assay: BSK_3C_ICAM1: BioMAP Diversity Plus: 3C Assay for Intercellular Adhesion Molecule 1 (ICAM1) Biomarker Activity (AID 2283003); conditions: primary human endothelial cells (HUVEC); actives raise or lower the signal
In short: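 Using DMSO as baseline, bidirectional curve fitting was applied to ICAM-1 ELISA signals from HUVEC in the 3C system, measured 24 h after compound addition.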

[13] = target: human Retinoic Acid Receptor beta (RARb), RARB (gene 5915) (UniProt P10826); assay: ATG_RARb_TRANS: Attagene TRANS-FACTORIAL HepG2 Assay for human Retinoic Acid Receptor beta (AID 2283004; active = hit-call score of the fitted dose curve at least 0.9, where 1 is the maximum)
In short: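 Transient transfection of HepG2 with multiple reporter units → chemical dosing, 24 h → total RNA isolation → RT with oligo(dT) → reporter-specific PCR, 6-FAM primer extension, HpaI digest → capillary electrophoresis. Positive direction vs DMSO control.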

[14] = target: Retinoic acid receptor alpha (Homo sapiens) (UniProt P10276); assay: ATG_RARa_TRANS: Attagene TRANS-FACTORIAL HepG2 Assay for human Retinoic Acid Receptor alpha (RARa) (AID 2283005; active = hit-call score of the fitted dose curve at least 0.9, where 1 is the maximum)
In short: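 HepG2 transiently transfected with multiplex GAL4-UAS reporter units including a human RARa–GAL4 chimera; 24 h compound exposure. Reporter mRNA quantified by RT-PCR, 6-FAM labeling and capillary electrophoresis; gain of signal versus DMSO.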

[15] = BSK_3C_Proliferation: Cell Proliferation Assessment in the BioMAP Diversity Plus: 3C Assay (AID 2283006); conditions: primary human endothelial cells (HUVEC);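 as to AC50: potency may reflect either rise or fall in cell number versus DMSO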
In short: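 Measured here: sulforhodamine B (0.1%) staining of TCA-fixed sub-confluent umbilical vein endothelial cultures 48 h post-dosing, absorbance 560 nm. DMSO served as negative control and baseline; both signal gain and loss were modelled.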

[16] = target: Peroxisome proliferator-activated receptor gamma (Homo sapiens) (UniProt P37231); assay: ATG_PPARg_TRANS: Attagene TRANS-FACTORIAL HepG2 Assay for human Peroxisome Proliferator-activated Receptor-gamma (PPARg) (AID 2283007; active = hit-call score of the fitted dose curve at least 0.9, where 1 is the maximum)
In short: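 Multiplexed reporter transcription units in HepG2, 24 h dosing, reporter transcripts quantified by fluorescent RT-PCR and capillary electrophoresis. Increase over DMSO scored.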

[17] = target: Nuclear receptor subfamily 1 group I member 2 (Homo sapiens) (UniProt O75469); assay: ATG_PXR_TRANS: Attagene TRANS-FACTORIAL HepG2 Assay for human Pregnane X Receptor (PXR) (AID 2283008; active = hit-call score of the fitted dose curve at least 0.9, where 1 is the maximum)
In short: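 Trans-factorial format: exogenous NR-Gal4 fusion activity, not endogenous factor, in transfected human HepG2 liver cells. After 24 h dosing, RNA isolated, reverse-transcribed, amplified and resolved by capillary electrophoresis; induction scored versus DMSO.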

[18] = target: human Retinoic Acid Receptor gamma (RARg), RARG (gene 5916) (UniProt P13631); assay: ATG_RARg_TRANS: Attagene TRANS-FACTORIAL HepG2 Assay for human Retinoic Acid Receptor gamma (RARg) (AID 2283009; active = hit-call score of the fitted dose curve at least 0.9, where 1 is the maximum)
In short: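 Gain-of-signal relative to DMSO is reported from fluorescent capillary electrophoresis of RT-PCR reporter products. These came from HepG2 cells expressing transfected RARg-GAL4 chimeras with UAS reporters, harvested 24 h after dosing.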

[19] = target: human RAR-related Orphan Receptor beta (RORb), RORB (gene 6096) (UniProt Q92753); assay: ATG_RORb_TRANS: Attagene TRANS-FACTORIAL HepG2 Assay for human RAR-related Orphan Receptor beta (RORb) (AID 2283010; active = hit-call score of the fitted dose curve at least 0.9, where 1 is the maximum)
In short: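 Multiplexed transcription-factor reporter assay: HepG2 cells transiently carrying NR-Gal4/GAL4-UAS constructs, 24 h treatment, mRNA quantified by RT-PCR plus capillary electrophoresis fluorescence; activity scored as induction over DMSO.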

[20] = target: human RAR-related Orphan Receptor gamma (RORg), RORC (gene 6097) (UniProt P51449); assay: ATG_RORg_TRANS: Attagene TRANS-FACTORIAL HepG2 Assay for human RAR-related Orphan Receptor gamma (RORg) (AID 2283011; active = hit-call score of the fitted dose curve at least 0.9, where 1 is the maximum)
In short: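 First, HepG2 liver cells were transfected with GAL4-UAS-driven reporter constructs and the RORg-Gal4 fusion. Next, they were treated with chemical for 24 h. Finally, reporter mRNA was quantified by RT-PCR and capillary electrophoresis, with upward activity fitted against DMSO.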

Measured: AC50

Chain of human Retinoic Acid Receptor gamma (RARg), RARG (gene 5916) (P13631 whole entry, looked up, the tested form may be a part): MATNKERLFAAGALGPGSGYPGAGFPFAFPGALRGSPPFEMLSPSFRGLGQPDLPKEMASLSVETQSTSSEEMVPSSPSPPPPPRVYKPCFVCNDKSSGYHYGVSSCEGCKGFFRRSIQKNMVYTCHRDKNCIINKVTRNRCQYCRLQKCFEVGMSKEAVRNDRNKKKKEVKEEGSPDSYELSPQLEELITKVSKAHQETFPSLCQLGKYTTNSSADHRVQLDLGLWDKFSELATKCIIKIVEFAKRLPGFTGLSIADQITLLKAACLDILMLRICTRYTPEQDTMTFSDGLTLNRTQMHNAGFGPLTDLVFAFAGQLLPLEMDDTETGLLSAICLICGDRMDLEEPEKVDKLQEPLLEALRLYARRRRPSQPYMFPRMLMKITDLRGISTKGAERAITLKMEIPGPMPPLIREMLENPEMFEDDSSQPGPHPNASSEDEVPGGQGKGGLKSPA
Chain of human Peroxisome Proliferator-activated Receptor alpha (PPARa), PPARA (gene 5465) (Q07869 whole entry, looked up, the tested form may be a part): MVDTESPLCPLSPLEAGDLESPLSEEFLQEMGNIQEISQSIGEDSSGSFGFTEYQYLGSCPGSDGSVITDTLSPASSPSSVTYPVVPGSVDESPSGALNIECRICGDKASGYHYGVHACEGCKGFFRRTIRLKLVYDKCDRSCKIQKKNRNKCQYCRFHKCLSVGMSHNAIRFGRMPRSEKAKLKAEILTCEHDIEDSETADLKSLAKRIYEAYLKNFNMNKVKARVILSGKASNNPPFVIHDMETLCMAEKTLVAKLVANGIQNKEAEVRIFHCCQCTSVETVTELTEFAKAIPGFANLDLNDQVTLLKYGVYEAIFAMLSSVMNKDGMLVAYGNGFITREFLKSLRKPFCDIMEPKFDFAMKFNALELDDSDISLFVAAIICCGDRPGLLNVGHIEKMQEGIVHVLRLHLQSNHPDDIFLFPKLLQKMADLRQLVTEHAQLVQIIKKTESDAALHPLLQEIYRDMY
Chain of Myc proto-oncogene protein (Homo sapiens) (P01106 whole entry, looked up): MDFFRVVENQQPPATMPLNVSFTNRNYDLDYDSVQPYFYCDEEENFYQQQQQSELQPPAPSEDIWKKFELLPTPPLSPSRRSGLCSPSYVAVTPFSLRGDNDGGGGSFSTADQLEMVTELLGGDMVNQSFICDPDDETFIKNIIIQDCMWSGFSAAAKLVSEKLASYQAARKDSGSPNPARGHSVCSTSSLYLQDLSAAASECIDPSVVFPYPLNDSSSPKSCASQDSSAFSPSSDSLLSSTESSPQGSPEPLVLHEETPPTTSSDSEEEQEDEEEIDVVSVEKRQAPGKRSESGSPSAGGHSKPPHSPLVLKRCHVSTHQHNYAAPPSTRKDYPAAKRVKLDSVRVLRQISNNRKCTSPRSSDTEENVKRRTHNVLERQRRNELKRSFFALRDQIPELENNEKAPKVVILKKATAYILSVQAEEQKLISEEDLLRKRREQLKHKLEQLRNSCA
Chain of Cellular tumor antigen p53 (Homo sapiens) (P04637 whole entry, looked up): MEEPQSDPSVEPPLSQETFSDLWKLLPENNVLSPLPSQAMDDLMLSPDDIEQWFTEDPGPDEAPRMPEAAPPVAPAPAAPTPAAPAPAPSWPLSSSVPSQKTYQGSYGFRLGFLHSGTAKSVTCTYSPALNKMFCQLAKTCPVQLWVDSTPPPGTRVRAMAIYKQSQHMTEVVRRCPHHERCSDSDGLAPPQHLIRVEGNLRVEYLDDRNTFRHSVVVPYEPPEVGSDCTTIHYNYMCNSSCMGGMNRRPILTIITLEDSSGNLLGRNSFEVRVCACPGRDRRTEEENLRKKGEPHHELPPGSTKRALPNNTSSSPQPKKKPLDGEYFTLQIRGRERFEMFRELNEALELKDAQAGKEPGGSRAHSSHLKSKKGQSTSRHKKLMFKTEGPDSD
Chain of Nuclear receptor subfamily 1 group I member 2 (Homo sapiens) (O75469 whole entry, looked up, the tested form may be a part): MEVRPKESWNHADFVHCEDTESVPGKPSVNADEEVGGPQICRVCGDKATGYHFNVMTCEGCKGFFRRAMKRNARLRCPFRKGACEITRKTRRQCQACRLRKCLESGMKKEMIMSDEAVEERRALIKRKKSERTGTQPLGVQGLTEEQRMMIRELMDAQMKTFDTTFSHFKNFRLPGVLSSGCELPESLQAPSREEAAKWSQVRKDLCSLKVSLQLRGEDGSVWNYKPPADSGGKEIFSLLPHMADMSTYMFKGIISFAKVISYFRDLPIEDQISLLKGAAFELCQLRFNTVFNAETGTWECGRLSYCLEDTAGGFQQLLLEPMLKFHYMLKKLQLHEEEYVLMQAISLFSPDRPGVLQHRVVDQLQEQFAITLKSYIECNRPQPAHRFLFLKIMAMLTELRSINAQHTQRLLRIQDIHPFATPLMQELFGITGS
Chain of Peroxisome proliferator-activated receptor gamma (Homo sapiens) (P37231 whole entry, looked up): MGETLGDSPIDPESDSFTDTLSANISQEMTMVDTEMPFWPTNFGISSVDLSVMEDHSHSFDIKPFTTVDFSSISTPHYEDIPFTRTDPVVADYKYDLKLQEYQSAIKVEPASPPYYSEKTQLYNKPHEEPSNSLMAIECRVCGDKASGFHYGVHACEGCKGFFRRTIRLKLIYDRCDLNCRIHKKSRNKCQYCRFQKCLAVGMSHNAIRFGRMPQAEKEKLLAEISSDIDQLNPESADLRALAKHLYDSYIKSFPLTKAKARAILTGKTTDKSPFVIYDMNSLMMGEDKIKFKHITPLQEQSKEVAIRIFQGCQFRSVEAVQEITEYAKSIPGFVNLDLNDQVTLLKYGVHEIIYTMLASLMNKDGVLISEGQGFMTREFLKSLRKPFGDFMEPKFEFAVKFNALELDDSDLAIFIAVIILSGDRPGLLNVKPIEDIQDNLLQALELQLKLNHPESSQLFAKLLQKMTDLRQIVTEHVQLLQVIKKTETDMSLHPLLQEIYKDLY
Chain of human Peroxisome Proliferator-activated Receptor delta (PPARd), PPARD (gene 5467) (Q03181 whole entry, looked up, the tested form may be a part): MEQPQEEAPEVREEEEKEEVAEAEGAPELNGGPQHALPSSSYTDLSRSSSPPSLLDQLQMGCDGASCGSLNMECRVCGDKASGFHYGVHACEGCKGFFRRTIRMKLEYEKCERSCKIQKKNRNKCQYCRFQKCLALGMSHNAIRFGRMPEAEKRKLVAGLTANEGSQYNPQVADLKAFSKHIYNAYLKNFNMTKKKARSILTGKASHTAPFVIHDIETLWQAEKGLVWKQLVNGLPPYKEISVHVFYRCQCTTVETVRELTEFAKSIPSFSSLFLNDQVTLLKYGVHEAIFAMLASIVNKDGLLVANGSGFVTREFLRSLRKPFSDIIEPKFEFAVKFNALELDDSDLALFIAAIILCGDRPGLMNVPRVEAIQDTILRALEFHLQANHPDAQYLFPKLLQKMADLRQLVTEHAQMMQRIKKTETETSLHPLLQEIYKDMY
Chain of human Retinoic Acid Receptor beta (RARb), RARB (gene 5915) (P10826 whole entry, looked up): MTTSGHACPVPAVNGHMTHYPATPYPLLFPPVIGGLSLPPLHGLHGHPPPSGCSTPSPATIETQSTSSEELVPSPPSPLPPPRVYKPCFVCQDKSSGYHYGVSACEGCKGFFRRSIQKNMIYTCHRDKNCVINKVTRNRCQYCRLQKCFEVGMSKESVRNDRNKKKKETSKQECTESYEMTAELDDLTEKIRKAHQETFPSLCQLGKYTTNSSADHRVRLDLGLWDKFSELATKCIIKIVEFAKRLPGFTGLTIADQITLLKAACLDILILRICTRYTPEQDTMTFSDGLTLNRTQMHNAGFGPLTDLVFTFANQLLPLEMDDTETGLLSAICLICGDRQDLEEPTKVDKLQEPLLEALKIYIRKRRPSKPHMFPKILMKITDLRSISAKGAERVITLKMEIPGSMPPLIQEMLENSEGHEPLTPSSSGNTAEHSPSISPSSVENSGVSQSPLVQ
Chain of human RAR-related Orphan Receptor beta (RORb), RORB (gene 6096) (Q92753 whole entry, looked up, the tested form may be a part): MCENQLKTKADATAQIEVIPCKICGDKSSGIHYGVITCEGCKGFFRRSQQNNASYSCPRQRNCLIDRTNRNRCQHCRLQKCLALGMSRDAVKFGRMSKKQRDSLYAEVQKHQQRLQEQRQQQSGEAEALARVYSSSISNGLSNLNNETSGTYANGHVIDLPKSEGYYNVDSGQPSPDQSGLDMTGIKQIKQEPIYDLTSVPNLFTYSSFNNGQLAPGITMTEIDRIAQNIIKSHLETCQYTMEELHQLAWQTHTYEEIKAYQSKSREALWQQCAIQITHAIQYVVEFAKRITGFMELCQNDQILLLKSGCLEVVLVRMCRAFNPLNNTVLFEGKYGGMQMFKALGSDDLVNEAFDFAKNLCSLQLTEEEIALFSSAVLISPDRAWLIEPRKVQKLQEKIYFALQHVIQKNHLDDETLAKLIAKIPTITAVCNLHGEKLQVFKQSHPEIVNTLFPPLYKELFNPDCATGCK
Chain of human RAR-related Orphan Receptor gamma (RORg), RORC (gene 6097) (P51449 whole entry, looked up, the tested form may be a part): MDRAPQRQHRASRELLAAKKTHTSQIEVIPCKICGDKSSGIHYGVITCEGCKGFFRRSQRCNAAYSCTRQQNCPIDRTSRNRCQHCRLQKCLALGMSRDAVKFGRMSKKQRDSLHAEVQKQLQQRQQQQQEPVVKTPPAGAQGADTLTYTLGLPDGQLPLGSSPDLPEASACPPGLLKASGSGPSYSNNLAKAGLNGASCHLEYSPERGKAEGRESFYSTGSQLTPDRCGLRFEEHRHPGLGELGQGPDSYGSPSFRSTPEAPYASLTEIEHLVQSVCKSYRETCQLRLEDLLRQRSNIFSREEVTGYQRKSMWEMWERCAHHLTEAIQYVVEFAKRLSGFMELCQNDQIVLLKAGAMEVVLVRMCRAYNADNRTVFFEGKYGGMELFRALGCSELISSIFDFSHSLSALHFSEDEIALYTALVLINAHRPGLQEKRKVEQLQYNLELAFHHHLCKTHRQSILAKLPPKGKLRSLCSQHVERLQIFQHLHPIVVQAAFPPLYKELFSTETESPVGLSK

CC(C)(C)c1cc(O)c(C(C)(C)C)cc1O
active: [1] 114 µM | [3] 30.5 µM | [4] 33 µM | [6] 7.03 µM | [8] 9.79 µM | [9] 6.65 µM | [15] 8.74 µM | [16] 38.7 µM | [17] 2.99 µM
not listed: [19] | [20]
inactive: all other assays above

Cc1ccc(C)c(C)c1
not listed: [6] | [14] | [16] | [19] | [20]
inactive: all other assays above

O=c1c(O)c(-c2ccc(O)c(O)c2)oc2cc(O)cc(O)c12
active: [3] 27 µM | [5] 65.6 µM | [6] 15.6 µM | [7] 13.7 µM | [8] 32 µM | [9] 24.4 µM | [15] 26.8 µM
not listed: [11] | [13] | [14] | [17]
inactive: all other assays above
